Screening data deposited in PubChem by National Center for Advancing Translational Sciences (NCATS).
KinaseGlo FLuc = Counterscreen for Luciferase (Kinase-Glo TM) Inhibition. Luciferin 4-monooxygenase (Photuris pensylvanica), Q27757. Kinase-Glo luciferase, ATP luminescence, 8 min. Potency, µM (highest dose often 38.3 µM), inactives show at the top dose activity change, negative = inhibition, most hits filed as inhibitors. 200,000 compounds, 0.28% hits; note: % is set by controls: 0 for no effect and ±100 for the full control effect; nearly all actives have a fitted effect of over 60% in size
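Luminescence was the read-out, taken after 8-minute incubation at ambient temperature. Luciferase turned over luciferin with 10 uM ATP in imidazole pH 7.2 buffer containing KCl, MgCl2, Tween 20 and BSA.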
NPC1 prom act = qHTS Assay for NPC1 Promoter Activators | Huh7 NPC1 promoter luciferase reporter, 24 h | Potency, µM (doses to about 9.22 µM), for inactives: at the highest dose activation, hits mostly activators | 320,000 compounds, 2.4% hits; note: % of control where 0% means no effect; nearly all actives have a fitted effect of over 60% in size
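Luminescence from an NPC1 promoter-driven luciferase reporter in stably transfected Huh7 cells was measured after 24 h compound treatment at 37 °C, followed by 10 min ambient incubation with luciferase detection reagent.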
Rab9 promoter act = qHTS Assay for Rab9 Promoter Activators; Huh7 Rab9 promoter-luciferase reporter, luminescence, 24 h; Potency, µM (doses to about 9.22 µM), inactives show at the top dose activation, negative = inhibition, hits mostly activators; 320,000 compounds, 2.8% hits; AID 485297, 2010; note: % of control where 0% means no effect; nearly all actives have a fitted effect of over 60% in size
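Luminescence from Amplite-detected luciferase (10 minutes, ambient) reports Rab9 promoter activation. Before that, stable Rab9-luciferase Huh7 cells (1500/well, reduced-serum OP-MEM I plus 10% FBS) were exposed to compound for 24 hours at 37C.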
SMN2 splice enh = qHTS Assay for Enhancers of SMN2 Splice Variant Expression; HEK293 SMN2-luciferase splicing reporter, luminescence, 30-36 h; Potency, µM (top dose mostly 46.1 µM), for inactives: at the highest dose activity change, positive = activation, usual class: activators; 210,000 compounds, 2.8% hits; note: % of control where 0% means no effect; nearly all actives have a fitted effect of over 55% in size
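HEK293 cells carry an SMN2 […]–luciferase reporter in which exon 7 inclusion puts luciferase in frame. Cells were plated 10-12 h before compound addition, then incubated 30-36 h at 37C. ONE-Glo luminescence was read; sodium butyrate at 4.5 mM final served as control.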
FLuc counter = qHTS profiling assay for firefly luciferase inhibitor/activator using purifed enzyme and Km concentrations of substrates (counterscreen for miR-21 project) | Potency, µM (highest dose often 57.5 µM), without a hit: at the top dose activity change, negative = inhibition, hits mostly inhibitors | purified FLuc, Km substrates, luminescence inhibition | 360,000 compounds, 6.9% hits;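 note: plate controls were vehicle for no effect and reference inhibitor for full effect; nearly all actives have a fitted effect of over 55% in size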
Target sequence (P08659 whole entry, looked up): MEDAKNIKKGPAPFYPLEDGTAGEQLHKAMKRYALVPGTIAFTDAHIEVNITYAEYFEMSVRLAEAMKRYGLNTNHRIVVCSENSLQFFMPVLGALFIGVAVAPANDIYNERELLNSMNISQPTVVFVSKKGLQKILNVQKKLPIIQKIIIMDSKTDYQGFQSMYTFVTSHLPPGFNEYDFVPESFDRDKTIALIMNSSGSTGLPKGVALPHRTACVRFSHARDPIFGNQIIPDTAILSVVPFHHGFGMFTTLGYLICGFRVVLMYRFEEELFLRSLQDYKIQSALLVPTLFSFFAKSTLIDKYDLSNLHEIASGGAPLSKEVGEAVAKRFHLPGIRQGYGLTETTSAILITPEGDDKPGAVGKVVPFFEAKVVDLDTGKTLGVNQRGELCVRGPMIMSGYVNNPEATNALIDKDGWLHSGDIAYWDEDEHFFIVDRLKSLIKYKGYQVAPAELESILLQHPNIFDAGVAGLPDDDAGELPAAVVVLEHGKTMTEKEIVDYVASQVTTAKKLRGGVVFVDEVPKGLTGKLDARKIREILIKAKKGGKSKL
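Purified P. pyralis luciferase (10nM final) with 10uM D-luciferin and 10uM ATP (Km levels) in 50mM Tris acetate pH 7.5, 10mM Mg acetate, 0.01% Tween-20, 0.05% BSA; qHTS 6-point titration, ~60 µM downward; luminescence read.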
ELG1 genotoxic = qHTS screen for small molecules that induce genotoxicity in human embryonic kidney (HEK293T) cells expressing luciferase-tagged ELG1; HEK293T ELG1-luciferase reporter, luminescence, 16 h; Potency, µM (highest dose often 46 µM), inactives show at the highest dose activity change, positive = activation, actives largely listed as activators; 330,000 compounds, 1.3% hits; AID 504466, 2011; note: % of control where 0% means no effect; nearly all actives have a fitted effect of over 60% in size
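HEK293T cells expressing luciferase-tagged ELG1 were exposed to compound or DMSO vehicle for 16 hr at 37 °C and 5% CO2. Luciferase activity was then measured with ONE-Glo after 30 min at room temperature.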
* = called active by the depositor; ? = inconclusive; . = no result shown. Only some compounds are listed: those with a hit (about 7.5% of all), similar ones and a draw of the others. Calls come from the whole dose curve; as a rule, active = well fitted curve in the direction sought with a large enough effect; inconclusive = small, poorly fitted or top-dose-only effect, or another doubt; inactive = no such curve, though single readings can be large; an effect the other way counts as inactive or inconclusive. Potency is the fitted concentration of half-maximal effect.

SMILES | KinaseGlo FLuc | NPC1 prom act | Rab9 promoter act | SMN2 splice enh | FLuc counter | ELG1 genotoxic
COc1ccccc1CNC(=O)C(Cc1c[nH]c2ccccc12)NC(=O)OCc1ccccc1 (stereo not given) | -4.2% | -4.3% | -1.0% | -10.2% | -1.3% | -8.0%
COC(=O)Cn1c(C)nc2c(sc3nc(C)cc(C)c32)c1=O | -0.2% | ? | ? | 11.2µM* | 12µM* | 16.4µM*
O=C(Nc1ccccc1C(=O)O)c1ccc(Br)o1 | -4.9% | ? | ? | 5.6% | 19µM* | ?
CCn1c(C)cc(/C=C2/SC(=S)NC2=O)c1C | 2.7% | ? | ? | ? | 4.78µM* | ?
c1ccc(Sc2ncnc3ccccc23)cc1 | . | 0.4% | -0.6% | . | 19µM* | -12.6%
Cc1cccc(-c2nnn3c2nc(NCc2ccccc2)c2ccccc23)c1 | . | . | . | 14.4% | -1.0% | .
Cn1cc(C2=C(c3cn(CCCSC(=N)N)c4ccccc34)C(=O)NC2=O)c2ccccc21 | -2.8% | . | . | -54.7% | . | .
O=C(CSc1nnc(-c2ccc(Br)cc2)n1-c1ccccc1)c1ccccc1 | . | . | . | . | -2.3% | .
CC(NC(=O)c1ccc(C23CC4CC(CC(C4)C2)C3)cc1)C(=O)O (stereo not given) | 0.3% | -0.5% | 0.8% | 10.3% | 19µM* | -1.9%
c1ccc(-c2noc(CN3CCN(c4cnccn4)CC3)n2)cc1 | . | 16.5% | 11.0% | . | 4.2% | 2.5%
Cc1cc(=O)[nH]c2nnc(SCc3cccc(F)c3)n12 | . | . | . | . | -12.5% | .
O=C(N/N=C/C(Cl)=C/c1ccccc1)c1ccco1 | -1.9% | 2.24µM* | 1.41µM* | . | 5.36µM* | ?
COc1ccc(/C=C/C(=O)OCC(=O)Nc2cc(S(=O)(=O)N(C)C)ccc2Cl)cc1 | -1.4% | -5.7% | -0.7% | 3.2% | 12µM* | 3.0%
Cc1ccccc1-c1nc(Cc2ccccc2)no1 | -2.6% | ? | ? | ? | 12µM* | ?
CCc1ccccc1NC(=O)NCc1cccnc1 | . | 2.1% | -0.2% | . | -0.4% | -3.5%
Cc1ccc(CN2CCN(C3CCN(S(=O)(=O)N(C)C)CC3)C(=O)C2=O)cc1 | . | . | . | . | -4.8% | .
O=C(CCc1nnc2n(Cc3ccccc3Cl)c(=O)c3ccccc3n12)Nc1ccc(F)c(F)c1 | . | . | . | 3.1% | -0.4% | .
Cc1c(C(=O)Nc2cccc(F)c2)cnn1-c1ccccc1 | . | 1.58µM* | 1.41µM* | . | 6.01µM* | ?
O=C(COC(=O)c1cc(=O)[nH]c2ccccc12)NCCc1ccccc1 | . | . | . | . | . | -0.3%
CC(C)=CC(=O)Nc1ccc2c(c1)OCO2 | -27.1% | . | . | 11.2µM* | 10.7µM* | .
COCC(C)n1c(C)cc(C(=O)COC(=O)c2n[nH]c3ccccc23)c1C (stereo not given) | -7.4% | 1µM* | 0.631µM* | -8.8% | 3.01µM* | ?
COc1cccc(NC(=O)c2cc(-c3ccc(C)o3)nc3ccccc23)c1 | . | 18.3% | 21.5% | . | ? | 2.2%
COc1ccc(-c2nnc(SCC(=O)Oc3ccc(C)cc3)o2)cc1 | -0.1% | -0.4% | -0.1% | 8.1% | ? | -0.2%
